The results in this text go back to PubChem BioAssay (NCATS).

Records with an inconclusive call do not appear. A call without a number means that no potency is given here. Activity calls are given as the source filed them. The call rests on the fitted dose curve; in most records, active means well fitted curve in the direction sought with a large enough effect; inconclusive means small, poorly fitted or top-dose-only effect, or another doubt; inactive means no such curve, though single readings can be large; an effect the other way counts as inactive or inconclusive.
Potency means the concentration at half of the fitted maximal effect.

The nature of one test: qHTS of pediatric cancer cell lines to identify multiple opportunities for drug repurposing: Primary screen for control Hh wild type fibroblast cells (AID 1347106). Further: nearly all actives have a fitted effect of over 55% in size. The conditions noted are these: Hh wild-type fibroblast viability, CellTiter-Glo luminescence, 48 h; series mostly up to 46 µM. In outline: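 Cells (500-1,000/well) in growth media were settled 5 h at 37 degrees C, then given compounds for 48 h. Viability was read as CellTiter-Glo luminescence. Primary runs used MIPE at 11 points (0.78 nM-46 µM) and NPC at 8 points (0.59 nM-46 µM); follow-ups used 11 points.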
(In general: Quantitative high-throughput screening tests each substance at several concentrations.)
Consider `Clc1ccc2ncc(-c3cccc(NC4CNC4)n3)n2c1`, for which the Potency result is “inactive”.

Consider `COc1ccc2c(OCc3nnc4ccc(-c5ccccc5)nn34)ccnc2c1`, for which the Potency entry is “inactive”. The same measure, in the same setting: under `O=C(c1cncc(Br)c1)N1CCC(N2CCCC2)CC1` stands “inactive”; under `COc1cc2ncn(-c3cc(OCc4ccccc4C(F)(F)F)c(C(N)=O)s3)c2cc1OC`, 18.7 µM (active).

For the compound `CN1CCC(CNc2ccc3ncc(-c4cccc(OC(F)(F)F)c4)n3n2)CC1`, the Potency was 18.7 µM (active). Consider `COc1cc(C(=O)NS(=O)(=O)c2ccccc2C)ccc1Cc1cn(C)c2ccc(NC(=O)OC3CCCC3)cc12`, for which the Potency entry was “inactive”. Still for that read-out and setting: next, `COc1cc(C(C)C)c2c(c1)S(=O)(=O)N(COc1cc(=O)n3cccc(OCCN4CCCCC4)c3n1)C2=O`: “inactive”; `O=C(NCCS(=O)(=O)c1ccc(C(F)(F)F)cn1)c1ccc(Cl)cc1`: “inactive”; `COc1cc2ncnc(Nc3ccc(F)c(Cl)c3)c2cc1NC(=O)C=CCN1CCCCC1`: “inactive”. The same measure, in the same setting: under `CCCCCCCCCC(=O)N[C@@H](Cc1c[nH]c2ccccc12)C(=O)N[C@H](CC(N)=O)C(=O)N[C@@H](CC(=O)O)C(=O)N[C@@H]1C(=O)NCC(=O)N[C@@H](CCCN)C(=O)N[C@@H](CC(=O)O)C(=O)N[C@H](C)C(=O)N[C@@H](CC(=O)O)C(=O)NCC(=O)N[C@H](CO)C(=O)N[C@@H]([C@@H](C)CC(=O)O)C(=O)N[C@@H](CC(=O)c2ccccc2N)C(=O)O[C@@H]1C` stands “inactive”; under `Cc1cccc(C=NNc2cc(N3CCOCC3)nc(OCCc3ccccn3)n2)c1`, “inactive”; under `CN1CCN(c2ccc3nc(-c4c(N)c5c(F)cccc5[nH]c4=O)[nH]c3c2)CC1`, “inactive”.

As to `CC(O)C1C(=O)N2C(C(=O)O)=C(SC3CNC(C(=O)N(C)C)C3)C(C)C12` (stereo unspecified), the Potency result was “inactive”. Still for that read-out and setting: next, `COC(=O)C[C@](O)(CCCC(C)(C)O)C(=O)O[C@@H]1C(OC)=C[C@]23CCCN2CCc2cc4c(cc2[C@H]13)OCO4`: “inactive”; `Cn1cc(-c2ccncc2)c(-c2ccc(OCc3ccc4ccccc4n3)cc2)n1`: “inactive”. `CC(C)(O)CCc1ccc(OCc2cc(-c3cccc(OC(F)F)c3)c3ncccc3c2)cc1`: the Potency result is “inactive”. With `N#Cc1c(O)c2c(-c3ccc(-c4ccccc4O)cc3)csc2[nH]c1=O`, the Potency entry was “inactive”. Still for that read-out and setting: under `CC(=O)SC[C@@H](C)C(=O)N1CCC[C@H]1C(=O)N[C@@H](Cc1ccccc1)C(=O)O` stands “inactive”. Still for that read-out and setting: next, `CCCCN1CCC(CNC(=O)c2c3n(c4ccccc24)CCCO3)CC1`: 1.18 µM (active); `O=C(Nc1nc2cccc(-c3ccc(CN4CCS(=O)(=O)CC4)cc3)n2n1)C1CC1`: “inactive”; `CCOc1ccccc1OCCNC(C)Cc1ccc(OC)c(S(N)(=O)=O)c1` (stereo unspecified): “inactive”.

Turning to `C1Cc2[nH]nc(-c3nn[nH]n3)c2C1`, the Potency result was “inactive”. On to `Clc1cccc(-n2nnnc2NCc2ccccc2Oc2ccccn2)c1Cl`, for which the Potency result is “inactive”. Still for that read-out and setting: next, `C[C@]12CC[C@H](O)CC1=CCC1C2CC[C@]2(C)C(n3cnc4ccccc43)=CCC12` (stereo partly specified): “inactive”; `CC[C@H](CO)Nc1nc(NCc2ccccc2)c2ncn(C(C)C)c2n1`: “inactive”.

With `Cn1c2cc(S(C)=O)sc2c2cnn(Cc3cccc(N)c3)c(=O)c21` (stereo unspecified), the Potency result was “inactive”. Still for that read-out and setting: under `COC(=O)C1=C(C)NC(C)=C(C(=O)OCCN2CCN(C(c3ccccc3)c3ccccc3)CC2)C1c1cccc([N+](=O)[O-])c1` (stereo unspecified) stands “inactive”. The same measure, in the same setting: next, `Cc1ccc(CN2CCNCC2)cc1NC(=O)CNc1ccc(F)c(F)c1`: “inactive”; `CC(=O)Nc1sc2c(c1-c1nc3ccccc3s1)CNC2`: “inactive”. Regarding `CC(C)c1noc(N2CCC(COc3ccc(-c4ccc(S(C)(=O)=O)cc4)nc3)CC2)n1`, the Potency entry is “inactive”. Take `Clc1cccc(-c2nnnn2Cc2cccnc2)c1Cl`: the Potency result is “inactive”.

Turning to `O=C(C=Cc1c(C(=O)O)[nH]c2cc(Cl)cc(Cl)c12)Nc1ccccc1`, the Potency entry is “inactive”.

The nature of another test: qHTS of pediatric cancer cell lines to identify multiple opportunities for drug repurposing: Primary screen for Rh30 cells (AID 1347107). Further: nearly all actives have a fitted effect of over 75% in size. The following applies: Rh30 rhabdomyosarcoma viability, CellTiter-Glo luminescence, 48 h; series mostly up to 46 µM. In outline: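 Cells (500-1,000/well) rested 5 h, then received compounds for 48 h; metabolically active cells were measured by CellTiter-Glo luminescence. Final concentrations spanned up to 46 µM (MIPE, 11-point) or 0.59 nM-46 µM (NPC, 8-point) in primary screens, 11-point in follow-ups.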
Take `COc1ccc2c(OCc3nnc4ccc(-c5ccccc5)nn34)ccnc2c1`: the Potency result is “inactive”. Regarding `O=C(c1cncc(Br)c1)N1CCC(N2CCCC2)CC1`, the Potency result is “inactive”. Regarding `CN1CCC(CNc2ccc3ncc(-c4cccc(OC(F)(F)F)c4)n3n2)CC1`, the Potency was 23.5 µM (active). Turning to `COc1cc(C(C)C)c2c(c1)S(=O)(=O)N(COc1cc(=O)n3cccc(OCCN4CCCCC4)c3n1)C2=O`, the Potency result was “inactive”.

In the case of `O=C(NCCS(=O)(=O)c1ccc(C(F)(F)F)cn1)c1ccc(Cl)cc1`, the Potency entry is “inactive”. The same measure, in the same setting: under `CCCCCCCCCC(=O)N[C@@H](Cc1c[nH]c2ccccc12)C(=O)N[C@H](CC(N)=O)C(=O)N[C@@H](CC(=O)O)C(=O)N[C@@H]1C(=O)NCC(=O)N[C@@H](CCCN)C(=O)N[C@@H](CC(=O)O)C(=O)N[C@H](C)C(=O)N[C@@H](CC(=O)O)C(=O)NCC(=O)N[C@H](CO)C(=O)N[C@@H]([C@@H](C)CC(=O)O)C(=O)N[C@@H](CC(=O)c2ccccc2N)C(=O)O[C@@H]1C` stands “inactive”; under `CC(O)C1C(=O)N2C(C(=O)O)=C(SC3CNC(C(=O)N(C)C)C3)C(C)C12` (stereo unspecified), “inactive”; under `CC(C)(O)CCc1ccc(OCc2cc(-c3cccc(OC(F)F)c3)c3ncccc3c2)cc1`, “inactive”. Still for that read-out and setting: under `CC(=O)SC[C@@H](C)C(=O)N1CCC[C@H]1C(=O)N[C@@H](Cc1ccccc1)C(=O)O` stands “inactive”.

Regarding `CCCCN1CCC(CNC(=O)c2c3n(c4ccccc24)CCCO3)CC1`, the Potency entry is “inactive”. Same read-out and setting: next, `CCOc1ccccc1OCCNC(C)Cc1ccc(OC)c(S(N)(=O)=O)c1` (stereo unspecified): “inactive”; `C1Cc2[nH]nc(-c3nn[nH]n3)c2C1`: “inactive”; `Clc1cccc(-n2nnnc2NCc2ccccc2Oc2ccccn2)c1Cl`: “inactive”.

In the case of `C[C@]12CC[C@H](O)CC1=CCC1C2CC[C@]2(C)C(n3cnc4ccccc43)=CCC12` (stereo partly specified), the Potency result is “inactive”. For `Cn1c2cc(S(C)=O)sc2c2cnn(Cc3cccc(N)c3)c(=O)c21` (stereo unspecified), the Potency entry was “inactive”. Consider `COC(=O)C1=C(C)NC(C)=C(C(=O)OCCN2CCN(C(c3ccccc3)c3ccccc3)CC2)C1c1cccc([N+](=O)[O-])c1` (stereo unspecified), for which the Potency entry was “inactive”. Still for that read-out and setting: under `CC(C)c1noc(N2CCC(COc3ccc(-c4ccc(S(C)(=O)=O)cc4)nc3)CC2)n1` stands “inactive”; under `Clc1cccc(-c2nnnn2Cc2cccnc2)c1Cl`, “inactive”. `O=C(C=Cc1c(C(=O)O)[nH]c2cc(Cl)cc(Cl)c12)Nc1ccccc1`: the Potency entry was “inactive”.
